Here are results for 36 compounds from PubChem BioAssay.

Structures are written as SMILES. Activity calls are given as the source filed them.

The first test relates to Wnt5a (protein binding on small-molecule microarray). The test can be described thus: Wnt5a binders on small-molecule microarray, primary screen, biophysical, 635/667 nm fluorescence (AID 1142).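 Note: fluorescence read at 667 nm with signal to noise per printed feature.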 Conditions: 635 nm fluorescence, higher = more signal.
As for `O=C1O[C@H](c2ccccc2)[C@H](c2ccccc2)N2[C@H]1[C@@H](C(=O)NC[C@H](O)c1ccccc1)[C@]1(C(=O)Nc3ccc(C#CCCO)cc31)[C@H]2c1ccc(O)cc1`, the composite z-score was -0.11.

With `COCCOC(=O)N1C(=O)[C@@]2(c3cc(C#CCNC(N)=O)ccc31)[C@H](c1ccccc1OCCO)N1[C@H](c3ccccc3)[C@H](c3ccccc3)OC(=O)[C@H]1[C@@H]2C(N)=O`, the composite z-score stood at 0.116. Still for that read-out and setting: the figure for `O=C1C2C=CC(C(O)c3cccs3)N(Nc3ccccc3F)C2C(=O)N1c1ccccc1` (stereo not given) is 0.13; for `COCCOC(=O)N1C(=O)[C@@]2(c3cc(C#Cc4ccc(OC)cc4)ccc31)[C@H](C(=O)N1CCN(c3ncccn3)CC1)[C@H]1C(=O)O[C@H](c3ccccc3)[C@H](c3ccccc3)N1[C@@H]2c1ccc(O)cc1` it is -0.0081; for `COC(=O)c1ccc(C23CC2(C(NP(=O)(c2ccccc2)c2ccccc2)c2ccccc2)C3)cc1` (stereo not given) it is 0.211. On the same count and under the same terms, the value for `CS(=O)(=O)CCOC(=O)C1=CC(CCCO)=CC(c2cccs2)N(Cc2cc3c(cc2Br)OCO3)C=C1C(=O)OCCS(C)(=O)=O` (stereo not given) was 0.567; that for `CC(C)c1ccc(NN2C(C(O)c3ccc(N(C)C)cc3)C=CC3C(=O)N(c4ccccc4)C(=O)C32)cc1` (stereo not given) was 0.125; that for `COCCOC(=O)N1C(=O)[C@@]2(c3cc(C#CCC(C(=O)OC)C(=O)OC)ccc31)[C@H](c1ccc(O)cc1)N1[C@H](c3ccccc3)[C@H](c3ccccc3)OC(=O)[C@H]1[C@@H]2C(N)=O` was 0.641.

For the compound `COc1ccc([Si](C)(C)[C@@H]2[C@@H](CCn3cc([C@H](O)c4ccccc4)nn3)O[C@]3(C(=O)N(Cc4ccc(N5C(=O)c6cccc7cccc5c67)cc4)c4ccccc43)[C@H]2C)cc1`, the composite z-score is -0.179. As to `CCOC(=O)C1=CC[C@@H](c2ccccc2)N(S(=O)(=O)c2ccc(C)cc2)[C@H]1C(=O)OCC`, the composite z-score is 0.3. In the case of `CCCCCN1CC=CC23O[C@@H]4/C=C\CCCOC(=O)C4[C@H]2C(=O)N(CCCCCCO)[C@@H]3C1=O` (stereo not given in full), the composite z-score was -0.686. Turning to `COCCOC(=O)N1C(=O)[C@@]2(c3ccccc31)[C@H](C(=O)NC[C@H](O)c1ccccc1)[C@H]1C(=O)O[C@H](c3ccccc3)[C@H](c3ccccc3)N1[C@@H]2c1ccc(OCCO)cc1`, the composite z-score turned out to be 0.788. Still for that read-out and setting: the figure for `CC(=O)Nc1cc(Br)ccc1C(=O)O` is -0.129; for `CN(C)C(=O)[C@@]1(CCC(=O)OC(C)(C)C)N=C(c2ccc(OCCCO)cc2)O[C@H]1c1ccccc1` it is 0.257. Still for that read-out and setting: the value for `C=CCOC(=O)[C@@H]1[C@H]2C(=O)O[C@H](c3ccccc3)[C@H](c3ccccc3)N2[C@H](c2ccc(OCCOC(=O)[C@@H]3C[C@@H]4C(=O)N[C@@H](Cc5ccccc5)C(=O)N4[C@@H]3c3cccc(OCCO)c3)cc2)[C@@]12C(=O)Nc1ccc(I)cc12` was 0.867; that for `COc1cc2c(cc1O)C(C)N(Cc1cccc(OC(F)(F)F)c1)CC2` (stereo not given) was 0.475; that for `CC(C)CNC(=O)[C@@]1(c2ccc([N+](=O)[O-])cc2)CC(=O)N(CC23CC4CC(CC(C4)C2)C3)[C@@H]1c1ccc(CO)cc1` was 0.239. Regarding `COc1ccc([Si](C)(C)[C@@H]2[C@@H](CC(=O)N(CCO)Cc3ccccc3)O[C@]3(C(=O)N(C)c4ccccc43)[C@H]2C)cc1`, the composite z-score was 0.205. In turn, `CC(C)N1C(=O)C[C@@](C(=O)NCc2ccccc2)(c2ccc([N+](=O)[O-])cc2)[C@H]1c1ccc(CO)cc1` had a composite z-score of -0.214. Still for that read-out and setting: the value for `O=C1C2C=CC(C(O)c3ccc(B(O)O)cc3)N(Nc3ccccc3)C2C(=O)N1c1ccccc1` (stereo not given) was -0.0341; that for `O=C(CCN1CCOCC1)c1cccc(O)c1` was 0.361; that for `C=CC[C@]1(C(=O)N2CCOCC2)N=C(c2ccc(OCCCO)cc2)O[C@H]1c1ccccc1` was 0.514. Compound `C=CC(=C)C1=CCO[C@@H]1[C@H]1CCCN1S(=O)(=O)c1ccccc1[N+](=O)[O-]` returned a composite z-score of 0.224. The same measure, in the same setting: the figure for `COc1ccc(C#Cc2ccc3c(c2)[C@]2(C(=O)N3)[C@H](c3ccc(O)cc3)N3[C@H](c4ccccc4)[C@H](c4ccccc4)OC(=O)[C@H]3[C@@H]2C(=O)NC[C@H](O)c2ccccc2)cc1` is 0.365. Still for that read-out and setting: the figure for `CN1C=C(C(=O)OCCS(C)(=O)=O)C(C(=O)OCCS(C)(=O)=O)=CC(CCCO)=CC1C1CC1` (stereo not given) is -0.102; for `C=CC[C@@]1(C(=O)NCC(O)CO)N=C(c2ccc(OCCCO)cc2)O[C@@H]1c1ccccc1N=[N+]=[N-]` (stereo not given in full) it is 0.147.

Test system in a further test: not listed separately
Description: cell viability in Huh7 cells, primary screen, cytotoxicity control for HCV replication inhibitor project, CellTiter-Glo luminescence, basal, 48 h (AID 1143).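 Note: Huh7 hepatoma cells carrying a hepatitis C replication reporter with no stimulus; test concentration not given here.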 Conditions: Huh7 HCV replicon, higher = more signal, called active from +8 up or from −8 down.
As to `C=CCC(OC(C)=O)[C@@H]1[C@@H](N(Cc2cc3ccccc3o2)C(=O)c2ccc(C)cc2)c2cc(OCCCO)ccc2N1C(=O)c1ccc2ccccc2c1` (stereo not given in full), the z-score is 0.0491 (inactive).

For `COc1c(C)cc(-c2cc3c(c(-c4ccc(Oc5ccccc5)cc4)n2)[Si](C(C)C)(C(C)C)OC3)cc1C`, the z-score is -0.0304 (inactive).

In the case of `COc1ccc([Si](C)(C)[C@@H]2[C@@H](CC(=O)N3CCC[C@H]3CO)O[C@]3(C(=O)N(C)c4c(Br)cc(C)cc43)[C@H]2C)cc1`, the z-score was -2.39 (inactive). The same measure, in the same setting: the figure for `CCC(CC)C(O)C1C=CC2C(=O)N(c3ccccc3)C(=O)C2N1Nc1ccc(C#N)cc1` (stereo not given) is 0.625 (inactive); for `C=CCC(OC(C)=O)[C@@H]1[C@@H](N(Cc2ccc(-c3ccccc3)cc2)C(=O)Cc2ccc(F)cc2)c2cc(OCCCO)ccc2N1C(=O)c1ccc2ccccc2n1` (stereo not given in full) it is 0.0753 (inactive); for `C=C[C@@H](COC(C)=O)N(Cc1ccccc1[N+](=O)[O-])S(=O)(=O)c1ccc(Br)cc1` it is -4.76 (inactive). The same measure, in the same setting: the value for `COCCOC(=O)N1C(=O)[C@@]2(c3cc(C#CC4=CCCCC4)ccc31)[C@H](C(=O)NC[C@H](O)c1ccccc1)[C@H]1C(=O)O[C@H](c3ccccc3)[C@H](c3ccccc3)N1[C@@H]2c1ccc(O)cc1` was -3.91 (inactive); that for `[N-]=[N+]=Nc1ccccc1[C@@H]1OC(c2ccc(OCCCO)cc2)=N[C@]1(CCS(=O)(=O)c1ccccc1)C(=O)N1CCOCC1` was -2.26 (inactive); that for `Cc1ccc(S[C@]2(C(=O)NCC(C)C)CC(=O)N(Cc3ccccc3Cl)[C@@H]2c2ccc(CO)cc2)cc1` was 0.554 (inactive). As for `CC(C)C(=C=CC[C@@H](O)c1ccccc1OCCO)C[C@@H](O)c1ccccn1`, the z-score is -1.3 (inactive). With `O=C1O[C@H](c2ccccc2)[C@H](c2ccccc2)N2[C@H]1[C@@H](C(=O)NC[C@H](O)c1ccccc1)[C@]1(C(=O)Nc3ccc(C#CCCO)cc31)[C@H]2c1ccc(O)cc1`, the z-score was -4.32 (inactive). Take `COCCOC(=O)N1C(=O)[C@@]2(c3cc(C#CCNC(N)=O)ccc31)[C@H](c1ccccc1OCCO)N1[C@H](c3ccccc3)[C@H](c3ccccc3)OC(=O)[C@H]1[C@@H]2C(N)=O`: the z-score was -0.895 (inactive). Take `O=C1C2C=CC(C(O)c3cccs3)N(Nc3ccccc3F)C2C(=O)N1c1ccccc1` (stereo not given): the z-score is -1.1 (inactive). The same measure, in the same setting: the figure for `COCCOC(=O)N1C(=O)[C@@]2(c3cc(C#Cc4ccc(OC)cc4)ccc31)[C@H](C(=O)N1CCN(c3ncccn3)CC1)[C@H]1C(=O)O[C@H](c3ccccc3)[C@H](c3ccccc3)N1[C@@H]2c1ccc(O)cc1` is -3.61 (inactive). For the compound `COC(=O)c1ccc(C23CC2(C(NP(=O)(c2ccccc2)c2ccccc2)c2ccccc2)C3)cc1` (stereo not given), the z-score is -2.07 (inactive). On the same count and under the same terms, the value for `CS(=O)(=O)CCOC(=O)C1=CC(CCCO)=CC(c2cccs2)N(Cc2cc3c(cc2Br)OCO3)C=C1C(=O)OCCS(C)(=O)=O` (stereo not given) was -1.26 (inactive); that for `CC(C)c1ccc(NN2C(C(O)c3ccc(N(C)C)cc3)C=CC3C(=O)N(c4ccccc4)C(=O)C32)cc1` (stereo not given) was -1.1 (inactive); that for `COCCOC(=O)N1C(=O)[C@@]2(c3cc(C#CCC(C(=O)OC)C(=O)OC)ccc31)[C@H](c1ccc(O)cc1)N1[C@H](c3ccccc3)[C@H](c3ccccc3)OC(=O)[C@H]1[C@@H]2C(N)=O` was -0.427 (inactive).

Regarding `COc1ccc([Si](C)(C)[C@@H]2[C@@H](CCn3cc([C@H](O)c4ccccc4)nn3)O[C@]3(C(=O)N(Cc4ccc(N5C(=O)c6cccc7cccc5c67)cc4)c4ccccc43)[C@H]2C)cc1`, the z-score is -4.7 (inactive). On the same count and under the same terms, the value for `CCOC(=O)C1=CC[C@@H](c2ccccc2)N(S(=O)(=O)c2ccc(C)cc2)[C@H]1C(=O)OCC` was -4.23 (inactive); that for `CCCCCN1CC=CC23O[C@@H]4/C=C\CCCOC(=O)C4[C@H]2C(=O)N(CCCCCCO)[C@@H]3C1=O` (stereo not given in full) was -1.95 (inactive). Consider `COCCOC(=O)N1C(=O)[C@@]2(c3ccccc31)[C@H](C(=O)NC[C@H](O)c1ccccc1)[C@H]1C(=O)O[C@H](c3ccccc3)[C@H](c3ccccc3)N1[C@@H]2c1ccc(OCCO)cc1`, for which the z-score is -3.37 (inactive). Same read-out and setting: the figure for `CC(=O)Nc1cc(Br)ccc1C(=O)O` is 0.0092 (inactive); for `CN(C)C(=O)[C@@]1(CCC(=O)OC(C)(C)C)N=C(c2ccc(OCCCO)cc2)O[C@H]1c1ccccc1` it is -4.42 (inactive). In the case of `C=CCOC(=O)[C@@H]1[C@H]2C(=O)O[C@H](c3ccccc3)[C@H](c3ccccc3)N2[C@H](c2ccc(OCCOC(=O)[C@@H]3C[C@@H]4C(=O)N[C@@H](Cc5ccccc5)C(=O)N4[C@@H]3c3cccc(OCCO)c3)cc2)[C@@]12C(=O)Nc1ccc(I)cc12`, the z-score is -0.166 (inactive). Still for that read-out and setting: the figure for `COc1cc2c(cc1O)C(C)N(Cc1cccc(OC(F)(F)F)c1)CC2` (stereo not given) is -0.842 (inactive). In the case of `CC(C)CNC(=O)[C@@]1(c2ccc([N+](=O)[O-])cc2)CC(=O)N(CC23CC4CC(CC(C4)C2)C3)[C@@H]1c1ccc(CO)cc1`, the z-score is -4.7 (inactive). Same read-out and setting: the figure for `COc1ccc([Si](C)(C)[C@@H]2[C@@H](CC(=O)N(CCO)Cc3ccccc3)O[C@]3(C(=O)N(C)c4ccccc43)[C@H]2C)cc1` is -4.28 (inactive); for `CC(C)N1C(=O)C[C@@](C(=O)NCc2ccccc2)(c2ccc([N+](=O)[O-])cc2)[C@H]1c1ccc(CO)cc1` it is -1.5 (inactive).
